This passage reports growth results from the supplement of paper PMC9262897, “Low-cost anti-mycobacterial drug discovery using engineered E. coli” (Nature Communications, 2022).

Assay in all cases: growth (OD600 after 10 h); higher = more growth (less inhibition)
Assay [1] concerns E. coli TESEC Alr+ wild-type control. Conditions: compound 0.1 mM; raw OD600 reference: median of DMSO wells 0.241, cell-free background 0.041. On the procedure: (§1)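 TESEC Mtb Alr E. coli, or the Alr+ wild-type control, in 384-well plates with Prestwick library compounds at 0.1 mM and 1% DMSO, across arabinose induction levels of 1E3 to 1E7 nM. Growth is read as OD600 after 10 h at 37 °C in triplicate biological replicates.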

The test system of assay [2] is E. coli TESEC Mtb Alr. To be noted: compound 0.1 mM. On the procedure: as §1
For another assay, the system named is E. coli TESEC Mtb Asd. To be noted: compound 0.1 mM. On the procedure: (§2)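 TESEC E. coli strains in which the native enzyme is deleted and replaced by arabinose-inducible Mtb Asd, DapB, CysH or TrpD, each grown in its selective medium. Strains were screened against the Prestwick library at 0.1 mM and 1% DMSO in 384-well format at low and high arabinose induction. Growth is read as OD600 after 10 h in triplicate.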

A further assay deals with E. coli TESEC Mtb DapB. Conditions: compound 0.1 mM. On the procedure:
as §2

In assay [3] the test system is E. coli TESEC Alr+ wild-type control. To be noted: compound 0.1 mM; raw OD600 reference: median of DMSO wells 0.49, cell-free background 0.052. On the procedure: (§3)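 TESEC Mtb Alr E. coli (ΔaraC ΔtolC ΔentC Δalr ΔdadX, arabinose-inducible Mtb Alr) or the Alr+ wild-type control strain, grown in defined M9-fructose medium without D-alanine in 96-well plates with Prestwick library compounds at 0.1 mM and 1% DMSO. Low Alr induction is 0.1 µM arabinose and high induction is 10 mM arabinose.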

The test system of assay [4] is E. coli TESEC Mtb Alr. To be noted: compound 0.1 mM. On the procedure: as §3
The source holds these as a separate data set.

The mark [5] stands for this setting: arabinose 1000 nM, raw OD600 reference: median of DMSO wells 0.294, cell-free background 0.041.
The mark [6] stands for this setting: arabinose 10000 nM, raw OD600 reference: median of DMSO wells 0.264, cell-free background 0.041.
Setting [7] is: arabinose 100000 nM, raw OD600 reference: median of DMSO wells 0.201, cell-free background 0.041.
Where [8] appears, read: arabinose 1000000 nM, raw OD600 reference: median of DMSO wells 0.193, cell-free background 0.041.
[9] abbreviates: arabinose 10000000 nM, raw OD600 reference: median of DMSO wells 0.146, cell-free background 0.041.
Setting [10] is: arabinose induction (level): High, raw OD600 reference: median of DMSO wells 0.331, cell-free background 0.041.
Where [11] appears, read: arabinose induction (level): Low, raw OD600 reference: median of DMSO wells 0.417, cell-free background 0.041.
Setting [12] is: arabinose induction (level): High, raw OD600 reference: median of DMSO wells […], cell-free background 0.041.
Setting [13] is: arabinose induction (level): Low, raw OD600 reference: median of DMSO wells 0.227, cell-free background 0.041.
Where [14] appears, read: arabinose 100 nM, raw OD600 reference: median of DMSO wells 0.413, cell-free background 0.052.
Setting [15] is: arabinose 10000000 nM, raw OD600 reference: median of DMSO wells […], cell-free background 0.052.

Where a name gives a salt, the structure may show the parent alone. ± gives the standard deviation of the averaged measurements.

`NCCc1cc[nH]n1` [Betazole hydrochloride]: the growth worked out at 0.25 ± 0.0071 in assay [1]; 0.254 ± 0.06 in the assay with E. coli TESEC Mtb Alr [2] (setting [5]); 0.259 ± 0.014 in the assay on E. coli TESEC Mtb Alr [2] (setting [6]); 0.2 ± 0.03 in the assay with E. coli TESEC Mtb Alr [2] (setting [7]); 0.1943 ± 0.00064 with E. coli TESEC Mtb Alr [2] (setting [8]); 0.14 ± 0.0021 in the assay with E. coli TESEC Mtb Alr [2] (setting [9]). Moreover, the growth amounted to 0.279 ± 0.0079 in the assay on E. coli TESEC Mtb Asd (setting [10]); 0.379 ± 0.081 in the assay on E. coli TESEC Mtb Asd (setting [11]); 0.215 ± 0.021 in the assay with E. coli TESEC Mtb DapB (setting [12]); 0.254 ± 0.052 with E. coli TESEC Mtb DapB (setting [13]); 0.494 ± 0.066 in assay [3]; 0.408 ± 0.013 in the assay with E. coli TESEC Mtb Alr [4] (setting [14]). Further, in the assay on E. coli TESEC Mtb Alr [4] (setting [15]), the growth amounted to 0.305 ± 0.067.
Consider `NS(=O)(=O)c1cc2c(cc1C(F)(F)F)NCNS2(=O)=O` [Hydroflumethiazide], for which the growth in assay [1] was 0.2612 ± 0.002; in the assay on E. coli TESEC Mtb Alr [2] (setting [5]) it was 0.296 ± 0.0066; in the assay on E. coli TESEC Mtb Alr [2] (setting [6]) it was 0.262 ± 0.01; with E. coli TESEC Mtb Alr [2] (setting [7]) it was 0.239 ± 0.011; with E. coli TESEC Mtb Alr [2] (setting [8]) it was 0.1758 ± 0.0006; in the assay with E. coli TESEC Mtb Alr [2] (setting [9]), 0.147 ± 0.0041. The growth in the assay with E. coli TESEC Mtb Asd (setting [10]) was determined as 0.388 ± 0.036; with E. coli TESEC Mtb Asd (setting [11]) it was 0.442 ± 0.06; in the assay with E. coli TESEC Mtb DapB (setting [12]) it was 0.184 ± 0.012; in the assay on E. coli TESEC Mtb DapB (setting [13]), 0.239 ± 0.028; in assay [3] it was 0.455 ± 0.035; in the assay on E. coli TESEC Mtb Alr [4] (setting [14]), 0.406 ± 0.013. In the assay with E. coli TESEC Mtb Alr [4] (setting [15]), this molecule returned a growth of 0.32 ± 0.053.
With `CCCC(C(=O)OCCN(CC)CC)(c1ccccc1)c1ccccc1` [Proadifen hydrochloride], the growth was 0.0491 ± 0.0002 in assay [1]; 0.04737 ± 0.00042 in the assay on E. coli TESEC Mtb Alr [2] (setting [5]); 0.04077 ± 0.00038 in the assay on E. coli TESEC Mtb Alr [2] (setting [6]); 0.0496 ± 0.0007 with E. coli TESEC Mtb Alr [2] (setting [7]); 0.04163 ± 0.00032 in the assay on E. coli TESEC Mtb Alr [2] (setting [8]); 0.04523 ± 0.00015 in the assay with E. coli TESEC Mtb Alr [2] (setting [9]). Also, the growth in the assay with E. coli TESEC Mtb Asd (setting [10]) worked out at 0.0541 ± 0.001; in the assay with E. coli TESEC Mtb Asd (setting [11]), 0.0665 ± 0.012; in the assay on E. coli TESEC Mtb DapB (setting [12]), 0.126 ± 0.0053; with E. coli TESEC Mtb DapB (setting [13]) it was 0.129 ± 0.0055; in assay [3], 0.0545 ± 0.001; with E. coli TESEC Mtb Alr [4] (setting [14]), 0.319 ± 0.17. For the same molecule, in the assay with E. coli TESEC Mtb Alr [4] (setting [15]), the growth stood at 0.0643 ± 0.01.
For `CCOc1cc(CC(=O)N[C@@H](CC(C)C)c2ccccc2N2CCCCC2)ccc1C(=O)O` [Repaglinide], the growth in assay [1] stood at 0.185 ± 0.0042; in the assay with E. coli TESEC Mtb Alr [2] (setting [5]) it was 0.199 ± 0.0075; in the assay on E. coli TESEC Mtb Alr [2] (setting [6]), 0.26 ± 0.024; in the assay with E. coli TESEC Mtb Alr [2] (setting [7]), 0.175 ± 0.0084; with E. coli TESEC Mtb Alr [2] (setting [8]), 0.174 ± 0.0073; with E. coli TESEC Mtb Alr [2] (setting [9]), 0.155 ± 0.01. In addition, the growth in the assay with E. coli TESEC Mtb Asd (setting [10]) stood at 0.282 ± 0.03; in the assay with E. coli TESEC Mtb Asd (setting [11]), 0.247 ± 0.032; in the assay on E. coli TESEC Mtb DapB (setting [12]), 0.168 ± 0.014; with E. coli TESEC Mtb DapB (setting [13]), 0.201 ± 0.031; in assay [3], 0.482 ± 0.005; with E. coli TESEC Mtb Alr [4] (setting [14]), 0.4 ± 0.0047. In the assay with E. coli TESEC Mtb Alr [4] (setting [15]), the growth was 0.306 ± 0.014.
